Reference: PubChem BioAssay AID1835 (Johns Hopkins Ion Channel Center, 2009)
About 750 (31%) of roughly 2,400 compounds were called active. This is one part of the list. Unmarked numbers belong to inactive results.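 Rule for the calls: active = median signal gain over dofetilide-blocked control wells reaching their mean plus 3 SD, so readout 1 at least 0; inactive = the rest.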

target: Voltage-gated inwardly rectifying potassium channel KCNH2 (Homo sapiens) (UniProt Q12809); assay: modulators restoring hERG flux under dofetilide – cell-based, thallium flux, duplicate retest, dofetilide IC70, confirmation (AID 1835); details: hERG cell line, FluxOR thallium flux, dofetilide-blocked; at 10 µM; stronger effect = higher value
Sequence (Q12809 whole entry, looked up): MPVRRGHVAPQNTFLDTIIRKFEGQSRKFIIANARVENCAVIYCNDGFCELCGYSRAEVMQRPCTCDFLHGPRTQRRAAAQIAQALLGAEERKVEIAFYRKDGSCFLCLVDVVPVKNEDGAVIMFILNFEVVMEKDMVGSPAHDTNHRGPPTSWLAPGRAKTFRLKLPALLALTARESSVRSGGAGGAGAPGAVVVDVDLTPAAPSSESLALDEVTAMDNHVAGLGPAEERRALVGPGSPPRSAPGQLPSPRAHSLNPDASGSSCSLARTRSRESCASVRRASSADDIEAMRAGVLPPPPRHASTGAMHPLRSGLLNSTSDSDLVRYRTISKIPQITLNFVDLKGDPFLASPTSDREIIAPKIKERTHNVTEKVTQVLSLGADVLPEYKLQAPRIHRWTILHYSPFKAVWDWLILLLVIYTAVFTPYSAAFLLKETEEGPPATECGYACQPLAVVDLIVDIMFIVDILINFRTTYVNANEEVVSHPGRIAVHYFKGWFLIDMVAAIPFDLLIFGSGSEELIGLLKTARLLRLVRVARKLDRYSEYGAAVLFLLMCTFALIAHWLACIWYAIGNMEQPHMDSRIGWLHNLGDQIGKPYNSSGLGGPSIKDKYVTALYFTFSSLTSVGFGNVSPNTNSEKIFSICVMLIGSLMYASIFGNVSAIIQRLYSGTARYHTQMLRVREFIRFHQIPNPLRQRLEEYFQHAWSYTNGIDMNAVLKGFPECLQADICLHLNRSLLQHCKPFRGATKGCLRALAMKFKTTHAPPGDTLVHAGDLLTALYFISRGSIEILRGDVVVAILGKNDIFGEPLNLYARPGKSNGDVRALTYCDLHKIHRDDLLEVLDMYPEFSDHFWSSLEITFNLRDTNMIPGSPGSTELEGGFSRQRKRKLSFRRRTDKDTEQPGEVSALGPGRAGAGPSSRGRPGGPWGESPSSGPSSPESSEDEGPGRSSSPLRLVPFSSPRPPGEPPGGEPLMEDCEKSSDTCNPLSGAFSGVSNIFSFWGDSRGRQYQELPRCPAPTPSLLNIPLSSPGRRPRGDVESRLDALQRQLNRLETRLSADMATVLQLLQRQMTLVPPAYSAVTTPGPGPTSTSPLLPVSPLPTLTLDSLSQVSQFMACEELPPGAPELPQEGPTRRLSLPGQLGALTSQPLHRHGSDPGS

SMILES	activity increase over dofetilide control, less the hit threshold
CC(=O)C1=C(C)NC(=O)NC1/C=C/c1ccccc1 (configuration not stated)	-1%
COc1cc(S(=O)(=O)Nc2c(C)cc(C)cc2C)ccc1Cl	-10%
COC(=O)c1sccc1NC(=O)CSc1ccccc1NS(=O)(=O)c1cc(Cl)ccc1Cl	-3%
Cc1ccc(NC(=O)c2ccc3c(c2)CCN3S(C)(=O)=O)c(C)c1	-17%
COc1ccc(-c2nc(=S)c3ccc4ccccc4c3[nH]2)cc1	76% (active)
COc1ccccc1Cn1c(=S)[nH]c2ccc(Br)cc2c1=O	6% (active)
COc1ccccc1C(=O)NNC(=S)NC(=O)c1sc2ccccc2c1Cl	43% (active)
C/C(=N\Nc1nc2ccccc2nc1C)c1ccccc1O	10% (active)
Cc1cc(NC(=O)CSc2nc(C3CC3)nc3sc(C)c(C)c23)no1	26% (active)
CC1CC(OCC(O)C[N+]2(C)CCOCC2)CC(C)(C)C1 (configuration not stated)	-13%
COc1cc(OC)cc(C(=O)O/N=C(\N)c2cccc(C)c2)c1	-14%
O=C(N/N=C/C(Cl)=C/c1ccc([N+](=O)[O-])cc1)C(=O)Nc1ccc(C(=O)O)cc1	-13%
COc1cccc(N2CCN(CC(=O)NC(=O)NCc3ccco3)CC2)c1	-9%
Oc1ccc(N2CCN(C(c3cccnc3)c3nnnn3Cc3ccccc3)CC2)cc1 (configuration not stated)	0%
Cc1cc(=O)oc2cc(OCC(=O)OCC(=O)NC(C)C)ccc12	-22%
FC(F)(F)c1cnc2c(c1)[nH]c(=S)n2-c1ccc(Cl)cc1	21% (active)
CCCCCCCCCCn1c2c(c(=N)c3c1CCC3)CCC2	49% (active)
O=c1c2cc(Cl)ccc2[nH]c(=S)n1Cc1cccs1	-8%
Cc1cccc(C(=O)NC(=S)NNC(=O)COc2c(C)cccc2C)c1	-12%
O=C(Cn1nc(-c2ccccc2)c2ccccc2c1=O)Nc1ccc(O)cc1	24% (active)
CCCn1c(CC)nc([N+](=O)[O-])c1S(=O)(=O)c1ccccc1	3% (active)
Cc1ccc(C(=O)NC(=S)Nc2ccccc2C(F)(F)F)cc1	-6%
CC(=O)NCCC(=O)N(C)CC1CCN(CCc2cccc(C(F)(F)F)c2)CC1	-6%
O=c1[nH]c2ccccc2nc1C(F)(F)C(F)F	-11%
CCOC(=O)N1CCN(C(=O)CN(c2ccc(OCC)cc2)S(C)(=O)=O)CC1	-19%
O=C(NCc1cccs1)C1CCC(CNS(=O)(=O)c2cccs2)CC1 (configuration not stated)	-16%

SMILES	activity increase over dofetilide control, less the hit threshold
COc1ccc(C(C(=O)NC(C)(C)C)N(C(=O)CCC(=O)Nc2cc(C)on2)c2cccc(F)c2)cc1 (configuration not stated)	-6%
COc1nccnc1NS(=O)(=O)c1ccc(NC(=S)NC(=O)c2ccccc2F)cc1	-17%
CCOC(=O)c1c(-c2ccccc2)csc1NC(=S)NC	7% (active)
S=c1[nH]cnc2scc(-c3ccccc3)c12	51% (active)
O=C(NC(=S)N1CCN(c2ccc(C(F)(F)F)cc2[N+](=O)[O-])CC1)c1cccs1	12% (active)
O=c1cc(-c2ccccc2)nc2c(-c3ccccc3)c(C(F)(F)F)[nH]n12	56% (active)
CCOc1cc(NC(=S)N2CCC(C(N)=O)CC2)c(C(=O)OC)cc1OCC	-4%
CC(C)(C)c1ccc(C(=O)NC(=S)N2CCCC2)cc1	-6%
Cc1cccc(OCC(=O)NC(=S)N2CCCc3ccccc32)c1	-10%
Cc1ccc2nc(-c3ccccn3)cc(C(=O)NC3CCN(C)CC3)c2c1	-19%
COc1ccc(C(=O)NNC(=O)C(=O)Nc2ccc(C)cc2)cc1	30% (active)
CC(=O)Oc1c(-c2ccco2)oc2ccccc2c1=O	-1%
COc1ccc(-n2c(SCc3ccccn3)nc3c(c2=O)SCC3)cc1OC	3% (active)
O=C1CC(c2ccco2)CC2=C1C1c3ccccc3C(=O)N1c1ccccc1N2 (configuration not stated)	-3%
COc1cccc(OC)c1OCCOCCN1CCN(C)CC1	-17%
CCCCCCn1c(-c2cccs2)n[nH]c1=S	-8%
C=CCN(c1cccc(C(F)(F)F)c1)S(=O)(=O)c1cccc(C(=O)OCC(=O)Nc2ccccc2)c1	-6%
CC(C)(C)NC(=O)CN(C(=O)CS(=O)CC(=O)Nc1ccc(F)cc1)c1cccc(F)c1 (configuration not stated)	-13%
Cc1ccc(OCC(=O)Nn2cnc3ccccc32)cc1	-11%
Cc1c(C(=O)NNC(=O)c2ccncc2)oc2ccc(Br)cc12	-12%
CCOc1ccc2nc(/N=C/c3nc(-c4ccccc4)oc3O)sc2c1	4% (active)
O=C(c1ccccc1)c1nccn1-c1ccc(Cl)nn1	-11%
CCC(C)NC(=O)c1c(-c2cc(Cl)c(OC)c(Cl)c2)noc1C (configuration not stated)	-16%
CCCCCCC12CCC(C(=O)O)(CC1)CC2	14% (active)
Cc1ccc(NC(=O)C(=O)NNC(=O)c2cccs2)cc1	74% (active)
CCOC(=O)c1c(NC(=S)NC)sc2c1CCCC2	42% (active)
